Broadly, the inhibition is the change of the read-out against control, counted positive when it falls.

The source of these data is PubChem BioAssay AID1347056 (Sanford-Burnham Center for Chemical Genomics, 2019).

Among all 360,000 compounds or so, about 3,600 (1%) were called active.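 How the source made its calls: active means compounds whose plate-normalised and pattern-corrected inhibition of the luciferase reporter signal at the single screening dose is 50% or more; inactive means the rest.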 The entries come from a sample that favours actives as a whole.

The assay can be described thus: inhibitors of TROY-driven NF-kB signaling, primary screen, Q293 LMP1-TROYcd cells, NF-kB luciferase, uHTS (AID 1347056). Particulars: Q293 LMP1-TROYcd NF-kB luciferase reporter, 4 h; at 10 µM; stronger effect = higher value. In general terms: A reporter such as luciferase makes a cellular process visible.
As for `CN(CCc1ccccn1)C(=O)c1ccc(OC2CCN(Cc3ccccn3)CC2)cc1`, the inhibition is 50.2% (active).
As for `CC1(C(=O)O)CCCN(C(=O)/C=C/c2ccccc2)C1` (configuration not stated), the inhibition was -7.33% (inactive).
For `Cc1ccc(S(=O)(=O)Oc2ccc(/C=N/NC(=O)c3c(Cl)cnn3C)cc2)cc1`, the inhibition is -1.06% (inactive).
The figure for `Cc1cccc(OC(C)C(=O)N2CCc3ccccc3C2)c1` (configuration not stated) is -6.07% (inactive).
The figure for `CCc1ccccc1OCC(=O)Nc1ccc(C)c(S(=O)(=O)N2CCCCCC2)c1` is 3.2% (inactive).
As for `CCOC(=O)C(=Cc1ccccc1)C(=O)c1ccccc1`, the figure is 55% (active); as for `C=CCN(CC=C)S(=O)(=O)c1ccc(C(=O)Nc2nc3c(s2)CCc2ccccc2-3)cc1`, 4.01% (inactive); as for `N#Cc1ccc(C(=O)Nc2nc(-c3cccs3)c(C(=O)C(F)(F)F)s2)cc1`, 53.3% (active).
As for `CSc1nnc(NC(=O)c2nc(S(=O)(=O)Cc3ccc(C)cc3)ncc2Cl)s1`, the inhibition was -5.7% (inactive).
As for `CCOC(=O)[C@]12CCC=C1N(Cc1ccco1)C(=O)[C@H](CC(=O)N1CCSCC1)C2`, the figure is -1.7% (inactive); as for `CCOc1ccc(NCCC(=O)c2ccc3c(c2)OCO3)cc1`, 9.47% (inactive); as for `COc1ccc(N(CC(=O)NCc2ccc(F)cc2)C(=O)CCC(=O)Nc2nccs2)cc1`, -6.88% (inactive).
In the case of `Cc1ncc(CO)c(/C=N/NC(=O)c2cccc(S(=O)(=O)N3CCCC3)c2)c1O`, the inhibition was 32.4% (inactive).
As for `COc1ccc(CCC(=O)OCC(=O)Nc2ccc(C)c(S(=O)(=O)N(C)C)c2)cc1`, the figure is 12.9% (inactive); as for `NC(=O)[C@H]1CC2(CC(c3cccc(NC(=O)[C@H]4CCC(=O)N4)c3)=NO2)CN1C(=O)c1ccccc1C(=O)c1ccccc1` (some centres not stated), -0.31% (inactive); as for `NC(=O)C1(C(N)=O)OC1c1ccc(Cl)cc1Cl` (configuration not stated), -4.3% (inactive).
The figure for `CC(=O)c1c(C)[nH]c(C(=O)OCC(=O)Nc2sc3c(c2C#N)CCCC3)c1C` is 52.3% (active); for `O=C(c1ccc2c(c1)N(Cc1ccc(F)cc1)C(=O)c1ccccc1S2(=O)=O)N1CCN(c2ccccn2)CC1` it is 11.9% (inactive).
The figure for `Cc1ccc(N2CCN(c3ccc([N+](=O)[O-])cn3)CC2)c(C)c1` is 5.6% (inactive); for `O=C(Nc1cc(C(F)(F)F)ccc1Cl)c1cc2nc3c(c(C(F)(F)F)n2n1)CCCC3` it is 79% (active); for `Cn1c(=O)c2cc(S(=O)(=O)NCCC(=O)Nc3ccc(F)cc3F)ccc2n(C)c1=O` it is -2.05% (inactive).
In the case of `CC(C)(C)NC(=O)c1ccc(Cn2cc(C(F)(F)F)ccc2=O)cc1`, the inhibition was 9.78% (inactive).
The figure for `Cc1cccc(C(=O)OC(C)CN2CCCC2)c1` (configuration not stated) is 17.2% (inactive); for `COc1ccccc1C1C(C#N)=C(N)Oc2c1c(-c1ccccc1)nn2-c1ccccc1` (configuration not stated) it is 62% (active).
The figure for `CC1COc2ccccc2N1C(=O)c1cccnc1Cl` (configuration not stated) is 8% (inactive).
As for `CCOc1cccc(/C=C/c2ccc3ccccc3n2)c1OC(C)=O`, the figure is 33.9% (inactive); as for `c1ccc(CN2CCC(N=C3NN=C(c4ccc5c(c4)OCCO5)CS3)CC2)cc1`, 77.6% (active).
Take `O=C(Cn1[nH]c(=O)c2ccccc2c1=O)Nc1cccc(-c2nnc3n2CCCCC3)c1`: the inhibition was 18.8% (inactive).
The figure for `CCCCC[C@H]1CN(C2CCCCC2)C(=O)[C@@H]1CC(=O)NCc1ccc(OC)cc1` is 14.9% (inactive).
The figure for `CCCc1cc(=O)[nH]c(SCC(=O)Nc2sc3c(c2C#N)CCCC3)n1` is -13.3% (inactive).
As for `CCOc1cccc2cc(C(=O)OCC(=O)Nc3c(C)cccc3CC)c(=O)oc12`, the figure is -77.6% (inactive).
As for `Cc1ccc2oc(=O)c3cnn(CC(=O)N(Cc4ccco4)C4CCCCC4)c3c2c1`, the inhibition is 58.7% (active).
For `Cc1nnc(SC(C(=O)Nc2cc(Cl)cc(Cl)c2)c2ccccc2)[nH]c1=O` (configuration not stated), the inhibition is 54.4% (active).
The figure for `CC(=O)c1ccc(-c2cnc3c(NC=O)cc(-c4cccc(NS(C)(=O)=O)c4)cn23)cc1` is 22.6% (inactive).
With `CCN(C(=O)CSc1nnnn1-c1ccccc1OC)C1CCS(=O)(=O)C1` (configuration not stated), the inhibition is -12.8% (inactive).
For the compound `O=C(NCC(=O)N1CCN(c2ccccc2O)CC1)c1ccc2ccccc2c1`, the inhibition was 71.8% (active).
Regarding `Cc1cc(OC(=O)c2ccc(OC(C)C)cc2)c([N+](=O)[O-])c(=O)[nH]1`, the inhibition was -22.1% (inactive).
As for `Cc1nc2ccccc2c(=O)n1NC(=O)c1ccc(Cl)c([N+](=O)[O-])c1`, the figure is 73.3% (active); as for `CC(Nc1nc(N2CCCC2)nc2ccccc12)c1ccccc1` (configuration not stated), 5.36% (inactive); as for `O=C(C1CCC1)N1CCN(S(=O)(=O)c2ccc([N+](=O)[O-])cc2)CC1`, -10.9% (inactive).
As for `CCOC(=O)c1cnc(COc2ccccc2Cl)[nH]c1=O`, the figure is -7.4% (inactive).
On to `COc1cccc(-c2nn(-c3ccccc3)cc2/C=C(\C#N)C(=O)NCCCn2ccnc2)c1`, for which the inhibition is -24.5% (inactive).
As for `CCN1CCN(CCNC(=O)c2ccc3c(c2)NC(=O)/C(=C\c2cccc(Cl)c2)S3)CC1`, the figure is 2.74% (inactive); as for `O=C(NC1=CC(=O)c2ccccc2C1=O)c1ccccc1`, 63.7% (active).
As for `COC(=O)CNc1nc(Cl)nc(N2CCC(C)CC2)n1`, the figure is 6.46% (inactive); as for `CC1CCCN(C(=O)Cn2c(=O)oc3ccccc32)C1` (configuration not stated), -6.27% (inactive); as for `O=C(O)c1cc(S(=O)(=O)N2CCCCCC2)c(Cl)cc1Cl`, 0.33% (inactive).
`O=C(COc1ccc(Br)cc1F)NCC1(N2CCCCC2)CCCCC1`: the inhibition was -6.39% (inactive).
With `Cc1cccc(NC(=O)/C=C/c2ccc3c(c2)OCO3)n1`, the inhibition is -33.1% (inactive).
As for `CCOc1ccc(CCNC(=O)CCc2nnc3ccc(N4CCCC4)nn23)cc1OCC`, the figure is 3.54% (inactive); as for `CN1C(=O)/C(=C/C=C2\SCCN2C)OC1=S`, -2.27% (inactive).
The figure for `O=C1c2ccccc2C(=O)N1CCC#Cc1ccc2cc(C3(O)CCCCC3)oc(=O)c2c1` is 64.8% (active).
The figure for `O=C(NCc1nnc(SCC(=O)N2CCC(Cc3ccccc3)CC2)o1)c1ccco1` is 3.48% (inactive); for `CCOC(=O)N1CCN(C(=O)c2ccc3c(=O)n(CCc4ccc(OC)c(OC)c4)c(=O)[nH]c3c2)CC1` it is 1.87% (inactive).
Consider `COc1ccc(NC(=O)CSCc2ccc([N+](=O)[O-])cc2)cc1OC`, for which the inhibition was -16.9% (inactive).
For the compound `CC(NC(=O)COC(=O)c1ccc2ccccc2n1)c1ccccc1` (configuration not stated), the inhibition is -0.28% (inactive).
The figure for `CN(CC(=O)NCc1ccncc1)S(=O)(=O)c1ccc(Br)cc1` is 0.22% (inactive); for `CCOc1ccc(C(C(=O)NC2CCCC2)N(C(=O)c2snc(C(N)=O)c2N)C2CCCC2)cc1` (configuration not stated) it is -0.96% (inactive).
The figure for `CCCCC(=O)Nc1c2c(nn1-c1ccc([N+](=O)[O-])cc1)CS(=O)(=O)C2` is -5.93% (inactive); for `Cc1cc(C(=O)COC(=O)C2CC2)c(C)n1-c1ccc(F)cc1` it is 90.5% (active).
For the compound `C=CCN(c1ccccc1C(=O)NCC(=O)OCC)S(=O)(=O)c1ccc(C)cc1`, the inhibition was 1.62% (inactive).
For `CCOc1c2ccc(C(=O)NC3CCCc4ccccc43)cc2nn1CC` (configuration not stated), the inhibition was 2.7% (inactive).
As for `O=C(CNC(=O)C(c1ccccc1)c1ccccc1)N/N=C\c1ccc2c(c1)OCO2`, the figure is -30.7% (inactive); as for `O=C(NC(=S)Nc1ccccc1C(=O)O)c1ccc(-c2ccc(Br)cc2)o1`, 79.8% (active); as for `CC(=NC1CCN(Cc2ccccc2)CC1)c1c(O)[nH]c(=O)[nH]c1=O`, 26.3% (inactive).
As for `COc1cc(N2C(=O)CSC2=S)cc(OC)c1OC`, the figure is 33.1% (inactive); as for `CCOC(=O)CCC(NC(=O)c1ccc(CNc2nc3cc(C(F)(F)F)ccc3nc2C(=O)OCC)cc1)C(=O)OCC` (configuration not stated), -25.2% (inactive).
As for `CN1CCN(CCCNC(=O)c2ccc(/C=C3\Oc4ccccc4N(Cc4ccc(Cl)cc4)C3=O)cc2)CC1`, the figure is 80.6% (active); as for `O=C(c1cc(COc2c(F)cccc2F)on1)N1CCSCC1`, -17% (inactive); as for `CCOc1ccc(C(=O)Nc2cc(Cl)ccc2-n2cncn2)cc1OC`, -3.58% (inactive).
In the case of `CCC(CC)C(=O)Nc1ccc(S(=O)(=O)Nc2nccs2)cc1`, the inhibition was -15.5% (inactive).
The figure for `O=C(NC1CC1)c1ccc(-c2ccccc2)cc1` is -40.9% (inactive).
As for `COc1ccc(/C=C2/SC(=O)N(CCCCCC(=O)Nc3ccccc3C(=O)O)C2=S)cc1`, the figure is 62.8% (active).
In the case of `Cc1cc(C(=O)CSc2nc(N)cc(=O)[nH]2)c(C)n1-c1cccc(F)c1`, the inhibition was -1.75% (inactive).
The figure for `CC1=CC(=NNS(=O)(=O)c2ccc([N+](=O)[O-])cc2)CC(C)(C)C1` is -0.66% (inactive).
As for `CC(=O)C1=C(O)C(=O)N(c2ccc(Br)cc2)C1c1ccc([N+](=O)[O-])cc1` (configuration not stated), the figure is -18.5% (inactive); as for `CCN(CC)C(=O)c1sc2nc(-c3ccccc3)ccc2c1N`, 69.8% (active); as for `COc1ccc2nc(-c3ccccn3)ccc2c1`, 6.94% (inactive).
For `Cc1noc(C)c1COC(=O)COc1ccc(-c2ccccc2)cc1`, the inhibition was 4.68% (inactive).
Take `Oc1c(Cl)cc(Cl)c(Cl)c1Cc1c(O)c(Cl)cc(Cl)c1Cl`: the inhibition is 80.3% (active).
As for `CCN(CCCNC(=O)CCn1c(=O)[nH]c2ccsc2c1=O)c1ccccc1`, the figure is 0.42% (inactive); as for `COc1ccc(C(=O)/C=C/Nc2ccccn2)cc1`, 72.4% (active).
The figure for `CCC1(C)NC(=O)N(CC(=O)N2CCN(c3cccc(Cl)c3)CC2)C1=O` (configuration not stated) is -0.65% (inactive).
Take `Cc1ccc2c(C)c(C(=O)N(C)CCC3CCCCO3)oc2c1C` (configuration not stated): the inhibition was -35.3% (inactive).
The figure for `COc1ccc(CNC(=O)CN2C(=O)c3ccccc3S2(=O)=O)cc1` is 9.08% (inactive); for `Cc1c(C)n(Cc2ccc(Cl)cc2)c2ccc(C(=O)NCCCN3CCOCC3)cc12` it is -9.92% (inactive).
As for `O=C(NCCCN1CCN(Cc2ccccc2)CC1)C1CCN(S(=O)(=O)N2CCCC2)CC1`, the figure is -13% (inactive); as for `CC1CCCN(C(=O)CN2C(=O)c3ccccc3S2(=O)=O)C1` (configuration not stated), 58.2% (active).
The figure for `CCCCCCN1CCN(C2CN(Cc3cn(Cc4ccc(F)cc4)nn3)S(=O)(=O)C2)CC1` (configuration not stated) is 0.62% (inactive); for `Nc1nc(Br)c2ccccc2c1-c1ccc(F)cc1` it is 14.8% (inactive); for `FC(F)(F)Oc1ccccc1C(c1nnnn1C1CCCCC1)N1CCN(C/C=C/c2ccccc2)CC1` (configuration not stated) it is 5.81% (inactive).
For `Cc1cccc(/C(N)=N/OC(=O)c2ccccc2Cl)c1`, the inhibition is 3.79% (inactive).
